# Assay results published in PubChem BioAssay AID588727 (Southern Research Specialized Biocontainment Screening …, 2011).
# About 450 (0.13%) of roughly 350,000 compounds were called active. The rule behind the calls is not given here. A selection follows. Measured potencies and affinities stand elsewhere.
# Assay: inhibitors of VEEV TC-83 cytopathic effect, confirmation, Vero cells (AID 588727)
# Settings: VEEV TC-83 cytopathic effect inhibition, at 20 µM
# [1] = stronger effect = higher value unless noted
smiles,measurement,setting,value
NC(=O)C1CCN(C(=O)c2cc(S(=O)(=O)N3CCOCC3)c(Cl)cc2Cl)CC1,inhibition,[1],0.6% (inactive)
Cc1nn(-c2ccc(C(=O)O)cc2)c(=O)c2ccccc12,inhibition,[1],0.65% (inactive)
COc1ccc(CCNC(=O)CSc2nc(=O)[nH]c3c2CCC3)cc1OC,inhibition,[1],0.77% (inactive)
COc1ccc(CC(=O)OCC(=O)Nc2ncc(Cl)c(C)c2Cl)cc1,inhibition,[1],5.2% (inactive)
COc1ccccc1/C=C/C(=O)c1ccccc1,inhibition,[1],26.1% (inactive)
COc1ccccc1/C=C/C(=O)c1ccc(Cl)cc1,inhibition,[1],inactive
COc1ccccc1C(=O)N(Cc1ccco1)C1CCS(=O)(=O)C1 (stereo unspecified),inhibition,[1],0.87% (inactive)
CCCCNC(=O)[C@@H]1CCCN1S(=O)(=O)c1cccc2cccnc12,inhibition,[1],inactive
O=C(Cc1ccc(NC(=O)C2CCN(C(=O)c3ccccc3)CC2)cc1)Nc1cccc(C(=O)N2CCCC2)c1,inhibition,[1],inactive
O=C(Nc1cccc2ccccc12)N(c1ccccc1)c1ccccc1,inhibition,[1],inactive
Cc1ccnc(NS(=O)(=O)c2ccc(NC(=O)c3ccc(C)o3)cc2)n1,inhibition,[1],0.84% (inactive)
Cc1sc2nc(CN(Cc3cccs3)C(=O)NC3CCCCC3)[nH]c(=O)c2c1C,inhibition,[1],6.2% (inactive)
CNC[C@H](Cc1ccccc1)NC[C@@H](Cc1cccc2ccccc12)NCCc1ccc(C)cc1,inhibition,[1],inactive
CC[C@@H](C)[C@H](CNC)NC[C@@H](Cc1cccc2ccccc12)NCCc1cccc(C(F)(F)F)c1,inhibition,[1],"0% [measured here: 10K pilot screen inhibition, stronger effect = higher value]"
same,outcome,[1],inactive
COc1ccc(/C=N\NC(=O)c2ccccc2OC)cc1COc1ccccc1C,inhibition,[1],10.1% (inactive)
Cc1ccc(-c2nc(SC(C)C(=O)c3c(N)n(C)c(=O)n(C)c3=O)n[nH]2)cc1 (stereo unspecified),inhibition,[1],10.2% (inactive)
CCC(=O)N1c2ccc(S(=O)(=O)CCC(=O)NCc3cccs3)cc2CC1C (stereo unspecified),inhibition,[1],1.31% (inactive)
O=C(NCC(Cl)c1ccc2ccccc2c1)c1c(F)cccc1F (stereo unspecified),inhibition,[1],inactive
Cc1cc(-c2nnc(SCC(=O)Nc3ccccc3C(F)(F)F)n2N)n[nH]1,inhibition,[1],1.16% (inactive)
COc1cc(CNCCSc2nnnn2C)cc(Br)c1OCc1ccccc1F,inhibition,[1],inactive
COc1ccc(/C=C/C(=O)c2ccc3ccccc3c2O)cc1CN1CCOCC1,inhibition,[1],2% (inactive)
COc1ccc(/C=C/C(=O)c2ccccc2O)cc1CN1CCOCC1,inhibition,[1],6.83% (inactive)
COc1ccc(/C=C/C(=O)C23CC4CC(CC(C4)C2)C3)cc1CN1CCOCC1,inhibition,[1],6.32% (inactive)
COc1ccc(C(=O)/C=C/c2ccc(OC)c(Cn3nnc4ccccc43)c2)cc1,inhibition,[1],30.9% (inactive)
CCC1(C)NC(=O)N(CC(=O)NCC(=O)Nc2c(C)cc(C)cc2C)C1=O (stereo unspecified),inhibition,[1],inactive
O=C(CSc1ncnc2c1cnn2-c1ccccc1)NC1CCCC1,inhibition,[1],4.66% (inactive)
Cc1nn(-c2ccccn2)c2nc(-c3cccs3)cc(C(=O)NCc3ccco3)c12,inhibition,[1],8.96% (inactive)
CCC(=O)N1CCc2cc(S(=O)(=O)N3CCN(c4ccccc4)CC3)ccc21,inhibition,[1],0.73% (inactive)
CC(C)[C@H](NS(=O)(=O)c1ccccc1)C(=O)OCC(=O)Nc1cccc(S(N)(=O)=O)c1,inhibition,[1],3.51% (inactive)
CS(=O)(=O)N1CCN(c2ccc([N+](=O)[O-])c(NCCN3CCOCC3)c2)CC1,inhibition,[1],0.31% (inactive)
COc1ccc(Nc2ncccc2C(=O)O)cc1,inhibition,[1],inactive
CC(C)c1ccc(Nc2ncccc2C(=O)O)cc1,inhibition,[1],7.46% (inactive)
CC[C@@]1(C(=O)OC)N[C@H](CN(C)C(=O)Nc2ccc(OC)cc2)[C@@H]2C(=O)N(C)C(=O)[C@@H]21,inhibition,[1],inactive
COc1ccc(C(=O)CCC(=O)Nc2cccnc2)cc1,inhibition,[1],1.27% (inactive)
COc1ccc(Nc2c(-c3ccc(C)cc3)nc3cnccn23)cc1,inhibition,[1],2.6% (inactive)
CCOC(=O)C1CCCN(c2nnnn2-c2ccccc2)C1 (stereo unspecified),inhibition,[1],0.53% (inactive)
O=C(CSc1nnc(-c2ccco2)o1)Nc1cccc([N+](=O)[O-])c1,inhibition,[1],1.81% (inactive)
O=C(Oc1ccc2ccccc2c1Cl)N1CCCC1,inhibition,[1],35.1% (inactive)
O=C(Oc1ccc2ccccc2c1Cl)N1CCCCCC1,inhibition,[1],2.11% (inactive)
CN1CCN(C(=O)CCc2nc3ccccc3c(=O)[nH]2)CC1,inhibition,[1],5.24% (inactive)
CN(C)C(CNC(=O)CN1C(=O)NC2(CCCC2)C1=O)c1ccccc1 (stereo unspecified),inhibition,[1],1.45% (inactive)
CCOc1ccc(/C=N/NC(=O)c2ccc(O)cc2)cc1CN1CC2CC(C1)c1cccc(=O)n1C2 (stereo unspecified),inhibition,[1],1.76% (inactive)
CCc1c(C)sc(NC(=O)c2cccs2)c1C(N)=O,inhibition,[1],0.91% (inactive)
CCc1c(C)sc(NC(=O)C2CCCCC2C(=O)O)c1C(N)=O (stereo unspecified),inhibition,[1],inactive
O=C(O)CSc1nnc(Cc2ccccc2)n1-c1ccccc1,inhibition,stronger effect = higher value,4.71% (inactive)
same,inhibition,"measured here: 10K pilot screen inhibition, stronger effect = higher value",0.6%
COc1ccc(Cl)cc1NC(=O)C(C)N(C)Cc1cccc(Cl)c1Cl (stereo unspecified),inhibition,[1],0.94% (inactive)
COc1ccc(C2/C(=C(\O)c3cc(C)ccc3C)C(=O)C(=O)N2CCN(C)C)cc1OC (stereo unspecified),inhibition,[1],0.58% (inactive)
O=C(O)CCC(=O)N1CCCC1,inhibition,[1],0.36% (inactive)
Nc1ccn([C@H]2CS[C@@H](CO)O2)c(=O)n1,inhibition,[1],1.18% (inactive)
CCc1cccc2c(SC(C)C(=O)NCC3CCCO3)nc(-c3ccccc3)nc12 (stereo unspecified),inhibition,[1],0.17% (inactive)
CC(Sc1ncnc2sc(-c3ccccc3)cc12)C(=O)NCC1CCCO1 (stereo unspecified),inhibition,[1],12.6% (inactive)
Cc1cccc(NC(=O)NNC(=O)c2sccc2-n2cccc2)c1,inhibition,[1],2.59% (inactive)
O=C(/C=C/c1c(F)cccc1Cl)Nc1ncccn1,inhibition,[1],7.45% (inactive)
O=C(/C=C/c1ccccc1Cl)c1ccc(O)cc1,inhibition,[1],12.4% (inactive)
CCCCn1c(N)c(N(Cc2ccccc2OC)C(=O)CCSC)c(=O)[nH]c1=O,inhibition,[1],2% (inactive)
Cc1nn(C)cc1/C=N/NC(=S)Nc1ccc(Cl)cc1Cl,inhibition,[1],1.88% (inactive)
Clc1cccc(-c2noc3ncnc(Nc4ccc5c(c4)OCO5)c23)c1,inhibition,[1],1.3% (inactive)
O=C(Nc1ccc(N2CCOCC2)c(Cl)c1)c1cccnc1,inhibition,[1],1.94% (inactive)
O=C(Nc1ccc(N2CCCC2)c(Cl)c1)c1cccnc1,inhibition,[1],9.45% (inactive)
O=C(Nc1ccc(Cl)cc1)c1nc[nH]c1C(=O)NCCN(CCNC(=O)c1[nH]cnc1C(=O)Nc1ccc(Cl)cc1)CCNC(=O)c1[nH]cnc1C(=O)Nc1ccc(Cl)cc1,inhibition,[1],0.19% (inactive)
CCCN1C(=O)c2ccccc2NC1c1cc(OC)c(OC)c(OC)c1 (stereo unspecified),inhibition,[1],inactive
CCCN1C(=O)c2ccccc2NC1c1ccc(OC)cc1OC (stereo unspecified),inhibition,[1],inactive
CCOC(=O)c1c(-c2ccccc2)oc2cc(CN(C)C)c(O)c(CN(C)C)c12,inhibition,[1],2.26% (inactive)
CC1(C)Cc2[nH]c3ccccc3c2C(C)(C)N1,inhibition,[1],0.1% (inactive)
Cc1cccn2cc(COc3cccc([N+](=O)[O-])c3)nc12,inhibition,[1],2.58% (inactive)
Cc1cccn2cc(-c3ccccc3)nc12,inhibition,[1],5.4% (inactive)
Cc1ccc(S(=O)(=O)Oc2ccc(N3C(=O)C4C5CCC(C5)C4C3=O)cc2)cc1 (stereo unspecified),inhibition,[1],2.05% (inactive)
Cc1ccc2[nH]c3c(=O)n(CC(=O)Nc4ccccc4N4CCN(C)CC4)ncc3c2c1,inhibition,[1],0.06% (inactive)
Cc1ccc2oc(=O)c3cnn(CC(=O)N4CCN(c5ccccc5)CC4)c3c2c1,inhibition,[1],10.3% (inactive)
COc1ccc(C)cc1NC(=O)CCN1CCN(C/C=C/c2ccccc2)CC1,inhibition,[1],inactive
CCc1ccc(N2CC(O)(c3cccs3)[N+]3=C2SCCC3)cc1 (stereo unspecified),inhibition,[1],3.66% (inactive)
Cc1ccccc1N1CC(O)(c2cccs2)[N+]2=C1CCCC2 (stereo unspecified),inhibition,[1],1.35% (inactive)
C[N+]1=C2CCCCCN2C(O)(c2ccccc2)C1 (stereo unspecified),inhibition,[1],inactive
OC1(c2cccs2)CN(c2ccc(Cl)cc2)C2=[N+]1CCCS2 (stereo unspecified),inhibition,[1],0.66% (inactive)
COc1ccc2oc(C(=O)NCC3CCCO3)c(C)c2c1 (stereo unspecified),inhibition,[1],5.81% (inactive)
COc1ccc(CCNC(=O)CSc2nccc(=O)[nH]2)cc1OC,inhibition,[1],inactive
COc1ccccc1N/N=C(\C#N)C(=N)N1CCOCC1,inhibition,[1],1.39% (inactive)
COc1ccc(Nc2cc(C(=O)NCCCN3CCN(C)CC3)c3ccccc3n2)cc1OC,inhibition,[1],0.68% (inactive)
COc1ccc(Nc2cc(C(=O)NCCCN3CCN(C)CC3)c3ccccc3n2)cc1,inhibition,[1],0.57% (inactive)
O=C(NCc1ccccc1Cl)C(=O)NCC(c1ccco1)N1CCOCC1 (stereo unspecified),inhibition,[1],inactive
Cc1c(NC(=O)CSCc2ccccc2)cccc1C(=O)O,inhibition,[1],0.57% (inactive)
Cc1ccc(CSCC(=O)Nc2ccccc2F)cc1,inhibition,[1],1.09% (inactive)
COCCCNC(=S)NCCc1ccc(F)cc1,inhibition,[1],0.69% (inactive)
COc1ccc(NCC(=O)N/N=C2\CCCC(C)C2)cc1 (stereo unspecified),inhibition,[1],0.09% (inactive)
C=CCN=c1scc(-c2ccccc2)n1/N=C/c1ccccn1,inhibition,[1],12% (inactive)
C=CCN=c1scc(-c2ccc(F)cc2)n1/N=C/c1ccccn1,inhibition,[1],7.98% (inactive)
C[C@H]1O[C@@H](n2cc(F)c(=O)[nH]c2=O)[C@H](O)[C@@H]1O,inhibition,[1],6.89% (inactive)
CC(=O)OCC1OC(n2cc(F)c(=O)[nH]c2=O)C(OC(C)=O)C1OC(C)=O (stereo unspecified),inhibition,[1],5.22% (inactive)
Cc1ccnc(NC(=O)CCC(=O)N(CC(=O)NCc2ccc(F)cc2)CC2CCCO2)c1 (stereo unspecified),inhibition,[1],0.42% (inactive)
COc1ccccc1-c1cn[nH]c1-c1ccc(OCc2ccc(F)cc2)cc1O,inhibition,[1],3.76% (inactive)
OCCOCCNc1ncnc2c1c(-c1ccccc1)cn2-c1ccccc1,inhibition,[1],10.9% (inactive)
c1ccc(-c2cn(-c3ccccc3)c3ncnc(NCCCN4CCOCC4)c23)cc1,inhibition,[1],9.07% (inactive)
COc1ccc(NC(=O)CN2CCCCC2)cc1S(=O)(=O)N1CCCCC1,inhibition,[1],0.88% (inactive)
NC(=O)CC(NC(=O)Cc1cccc2ccccc12)c1ccc(NCc2ccc(F)c(F)c2)c([N+](=O)[O-])c1 (stereo unspecified),inhibition,[1],0.49% (inactive)
